Reference: ChEMBL document CHEMBL3988442, “University of Dundee, Small-Polar-MMV Screening Library” (2021)
The campaign covered roughly 48,000 compounds. About 13,000 (27%) showed an effect of 50% or more. The list shows a part of the results.

These compounds were tested on Wolbachia pipientis (assay: Anti-Wolbachia Cell-Based Screen). Settings: 5 µM.
Type: functional
Set-up: scale not given: in the data most compounds retested in dose-response had high values

Row | Compound | Percent Effect
1 | CCn1nc2c(cc1=O)CN(Cc1ccc(-n3cccn3)cc1)CC2 | 7.019%
2 | COc1ccccc1C(=O)N(C)Cc1nnc2ccccn12 | 155.2%
3 | CCC(=O)N1CCN(C(=O)Nc2cccc(N3CCOCC3)c2)CC1 | -13.34%
4 | Cc1c(C(=O)N2CCSCC2)sc2nc(C(F)(F)F)ccc12 | -6%
5 | CN(Cc1nc(-c2cccnc2)no1)C(=O)c1c2c(nn1C)CCCC2 | -6.1%
6 | COc1cc(CNC2CCCN(c3cccnn3)C2)cc2c1OCO2 (configuration not stated) | -1.044%
7 | CCc1nc2n(n1)CC(NCc1noc(-c3ccccc3)n1)CC2 (configuration not stated) | -10.54%
8 | CC(C)NC(=O)COc1nc(C(C)C)no1 | -19.75%
9 | Nc1cc2c(nn1)CCN(C(=O)c1ccccc1Oc1cccnc1)C2 | -10.76%
10 | CC(C)CCN(C)C(=O)c1nc(S(C)(=O)=O)n2ccccc12 | 1.111%
11 | CC(=O)NC(C)C(=O)Nc1ccc(OCc2cccc(F)c2)cc1C (configuration not stated) | -4.537%
12 | O=C1CC2(CCCCC2)C(=O)N1CC(O)COCc1ccccc1F (configuration not stated) | -27.41%
13 | Cc1noc(C)c1CCC(=O)NCCc1cccs1 | 18.14%
14 | CSc1ccc(-c2nc(CN3CCC(C(N)=O)CC3)c(C)o2)cc1 | 12.72%
15 | Cn1ccnc1CN1CCN(CC(=O)NCC(F)(F)F)CC1 | 1.598%
16 | CC(C)Cc1nnc2sc(-c3cc(C(C)C)n[nH]3)nn12 | 131.5%
17 | CCOCC1CN(C(=O)c2cnoc2C)Cc2cn(C)nc21.O=C(O)C(F)(F)F (configuration not stated) | -24.2%
18 | Cc1ccc(Cn2cc(C)c(N)n2)cc1 | 101.5%
19 | O=S(=O)(NCCn1cc(C2CCCNC2)nn1)c1ccc(Cl)cc1 (configuration not stated) | 7.811%

Row | Compound | Percent Effect
20 | CCOc1c(Cl)cccc1NCc1cc(C)on1 | 3.225%
21 | O=C(NCCCn1cccn1)C1(c2ccc(Br)cc2)CC1 | -2.807%
22 | CCNc1ncc(CN2C[C@@H](C(=O)O)[C@H](C3CC3)C2)cn1 | -13.99%
23 | CCN(CC)CC[C@H]1CN(C(=O)C(C)(C)C)CC[C@H]1CC(=O)O | -8.739%
24 | Cc1nn(C)c(Oc2ccc(Cl)cc2)c1CN1CCC(CN)C1 (configuration not stated) | -7.014%
25 | CC(C)(C)CC(=O)NCC1CCCS1 (configuration not stated) | -1.096%
26 | CCC(=O)Nc1nnc(CCOc2cccc(OC)c2)s1 | 0.4737%
27 | CN(Cc1ccncc1)C1CC2(CCN(c3ncccn3)CC2)C1.O=C(O)C(F)(F)F.O=C(O)C(F)(F)F.O=C(O)C(F)(F)F | -4.65%
28 | CC(=O)NC1CCCN(C(=O)NCc2cccnc2N(C)C)C1 (configuration not stated) | 9.234%
29 | COc1ccccc1CN1CCCC2(Cc3ccccc3CNC2=O)C1 (configuration not stated) | 121.9%
30 | Cc1cnn(CC2CCCN2C(=O)c2cc3ccccc3c(=O)[nH]2)c1 (configuration not stated) | 122.8%
31 | CCc1cnc(CN(C(C)=O)C2CCN(CC3(O)CCCCC3)C2)o1 (configuration not stated) | 86.51%
32 | CC(Nc1nc2c(cnn2C)c(=O)[nH]1)c1ccc2c(c1)CCCC2 (configuration not stated) | 4.227%
33 | Cn1ccc(NC2CCN(C3CC3)C2=O)n1 (configuration not stated) | -4.974%
34 | Cc1noc(C)c1CN1C[C@H](C)[C@]2(CCN(Cc3cccnc3)C2=O)C1.O=C(O)C(F)(F)F.O=C(O)C(F)(F)F | 119.9%
35 | CC(C)N1CCC(CC(=O)NCc2cc(O)ncn2)CC1 | -21.37%
36 | CNc1cc2c(nn1)CCN(C(=O)c1ccccc1-n1cccn1)C2 | 88.38%
37 | CN(Cc1ccncc1)C(=O)c1ccc(F)c(NS(C)(=O)=O)c1 | 4.431%
38 | COc1ccc(C(=O)NCC(c2cccn2C)N2CCCC2)c(OC)c1 (configuration not stated) | 6.724%

Row | Compound | Percent Effect
39 | O=C(N[C@@H]1CNCCC[C@H]1O)c1ccc(OCCN2CCOCC2)cc1 | 0.8179%
40 | CSC1(CNC(=O)c2cccc(-n3cccn3)c2)CCOCC1 | 126.6%
41 | CNC(=O)[C@@H]1COC[C@H]2CN(C(=O)c3ccc(OC)cc3)C[C@H]21 | -23.66%
42 | O=C(c1ccoc1)N1CCOCC2(CCN(Cc3cccs3)C2)C1 (configuration not stated) | 98.93%
43 | O=C(CNC(=O)c1ccoc1)NC(c1ccc(F)cc1)C(F)(F)F (configuration not stated) | 0.03163%
44 | Cc1ncsc1C(=O)N1CCC(Nc2cccnn2)CC1 | -12.54%
45 | COc1c(Cl)cc(C(=O)NCCNc2ncccn2)cc1Cl | 11.68%
46 | CC(C)COC(C)C(=O)NCc1ccc(Cn2ccnc2)cc1 (configuration not stated) | 0.5486%
47 | COc1ccc(-c2ccc(C(=O)O)c(F)c2)c(F)c1 | -9.144%
48 | Cn1ccnc1CN(Cc1ccccn1)Cc1ccccc1Cl.O=C(O)CC(O)(CC(=O)O)C(=O)O | 93.9%
49 | COCCn1ccc2cc(C(=O)N3CCN(S(C)(=O)=O)CC3)ccc21 | 125.8%
50 | Cc1noc(C)c1CCC(=O)N1CCCC(n2ccnc2C)C1 (configuration not stated) | -0.2444%
51 | O=C1CSc2ccccc2N1Cc1noc(C2CCCO2)n1 (configuration not stated) | 108.8%
52 | CN(C)C(=O)NC1COC2(CCN(Cc3nccn3C)CC2)C1 (configuration not stated) | 15.08%
53 | CN(CCCOc1ccccc1)Cc1nc2c(cnn2C)c(=O)[nH]1 | 105%
54 | Cc1cc(C(=O)N[C@H]2CC[C@@]3(CCC(=O)N3)CC2)no1 | -22.87%
55 | COc1cccc(OCC2CCCN(c3cc(C(N)=O)ccn3)C2)c1 (configuration not stated) | 12.14%
56 | CN(Cc1ccc(F)cc1)S(=O)(=O)N1CCOCC1 | -4.525%
57 | COC(=O)N1CCC(Oc2ccc(C(=O)NCCN(C)C)cc2Cl)CC1 | 19.93%
